Hits are enriched below; roughly 7.9% of the tested compounds scored in any of these assays.
Her2 expr inh – lowers expression of human Her2 kinase. P04626. SKBR-3 HER2 protein level, AlphaScreen, 18-24 h; hits give low values. HER2 level % of control, % at 10 µM. 0.69% of 65,000 active;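 active = HER2 level under 5% of the carrier-only control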;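 also: lower value means stronger loss of Her2 protein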
M1 ag – activates the M1 muscarinic receptor; CHO-M1 cells, Fluo-4 calcium fluorescence, agonist mode; hits give high values; B-score at 10 µM; 3% of 64,000 active; AID 626;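 active = fluorescence rise, raw or as B-score row- and column-corrected plate score, outside the 99.7% band of its plate's samples, either direction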
M1 antag – M1 muscarinic receptor (rat) antagonism; B-score at 10 µM; AID 628; 3.4% of 64,000 active; P08482; CHO-M1 cells, Fluo-4 calcium, ACh EC80 antagonist mode; hits give low values;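 active = calcium fluorescence response, raw or row-and-column corrected B-score, differing from the plate sample mean either way at a set confidence level, mostly lower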
Cav3 T inh – blocks human Cav3.2 T-type calcium channel; 4% of 100,000 active; Cav3.2-expressing cells, Fluo-4 calcium fluorescence FDSS; hits give low values; B-score at 10 µM;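 active = single-dose well whose peak fluorescence ratio is a statistical outlier from its plate by either plate-standardised score or position-corrected B-score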
PLAP act – activators of human placental alkaline phosphatase; P05187; purified PLAP enzyme, luminescent substrate read-out; hits give high values; activation fold at 20 µM; 1.2% of 96,000 active; AID 696; in the data active = activation fold above about 2
Large screens that a line does not name were inactive.

COCCNC(=O)c1ccccc1NC(=O)COc1ccccc1	M1 antag 2.1
CC(=O)N1CCc2cc(S(=O)(=O)NC(CC(C)C)C(=O)N3CCn4c3nc3ccccc34)ccc21 (stereo not given)	none
CCCc1cc(-c2[nH]ncc2-c2ccc(C(=O)OCC)o2)c(O)cc1O	PLAP act 2.1
Cc1cccc(N(C)c2cc(C)nc3nc(C)nn23)c1	none (no result: PLAP act)
O=C(CSc1nnnn1-c1ccccc1)CSc1nnnn1-c1ccccc1	none
N=C1C(c2nc3ccccc3c(=O)[nH]2)=C(O)CN1c1ccccc1	PLAP act 2.2 (no result: Her2 expr inh, M1 ag, M1 antag)
CCOC(=O)c1ccc(Nc2nc(C)cc(C)c2C#N)cc1	none
O=C(Nc1ccc(Cl)cc1)C1=Cc2cc(Cl)ccc2OC1	none (no result: Her2 expr inh, M1 ag, M1 antag)
C=CCNC(=S)NNC(=O)C(CCC(C)C)CC(C)(C)O (stereo not given)	PLAP act 2.7 (no result: Her2 expr inh, M1 ag, M1 antag)
CCCCN(CCCC)S(=O)(=O)c1ccc(N2CCCC2=O)c([N+](=O)[O-])c1	none (no result: Her2 expr inh, M1 ag, M1 antag, PLAP act)
COc1ccc2c(c1)C=C(C(=O)NCc1ccc(Cl)cc1)CO2	Cav3 T inh -6.7 (no result: Her2 expr inh, M1 ag, M1 antag)
Cc1ccc(-n2nc(-c3cccs3)cc2C(=O)NCC2CCCO2)c(C)c1 (stereo not given)	Cav3 T inh -4.4
N#CC1=C(N)NC(SCc2ccc(Cl)cc2)=C(C#N)C12CCCCC2	Cav3 T inh -4.1
COc1ccc(CNC(=O)c2cccc3c2C(=O)N(Cc2cccnc2)C3)cc1	none
CC(=O)Nc1nnc(-c2ccc3c(c2)CCCC3)o1	none (no result: Cav3 T inh)
C=CCNC(=S)NNC(=O)C(CCCC)CC(C)O (stereo not given)	none (no result: Her2 expr inh, M1 ag, M1 antag, PLAP act)
COc1ccc(C(=O)c2cn[nH]c2-c2cc(Cl)ccc2O)cc1	PLAP act 2.2
Cc1nc2c(C(=O)N3CCCC3)cnn2c(C)c1Cc1c(F)cccc1Cl	none (no result: Her2 expr inh, M1 ag, M1 antag)
O=C(CSc1ncn(-c2ccccc2)n1)Nc1ccc(Br)cn1	Cav3 T inh -5.4
CCOc1cc2c3c(c1)C1(C(=O)N3C(C)(C)C=C2C)C(C#N)=C(N)Oc2cc(O)ccc21 (stereo not given)	Cav3 T inh -5.6
CCCc1cc(-c2[nH]ncc2-c2ccc3c(c2)OCCCO3)c(O)cc1O	PLAP act 2.6
Cc1ccc(NC(=S)NNC(=O)C2CC2c2ccc(C)cc2)cc1 (stereo not given)	Cav3 T inh -6.7 (no result: Her2 expr inh, M1 ag, M1 antag, PLAP act)
CCC1(C)Cc2ccccc2-c2nc(NCCCO)n(-c3ccccc3)c(=O)c21 (stereo not given)	none (no result: Her2 expr inh, M1 ag, M1 antag)
CCOc1ccc(S(=O)(=O)NCc2ccccn2)cc1	PLAP act 2 (no result: Her2 expr inh, M1 ag, M1 antag)
COCC(=O)Nc1cccc(C(F)(F)F)c1	none
CCC(C)c1ccc(OCCCCN2CCOCC2)cc1 (stereo not given)	none (no result: Her2 expr inh, M1 ag, M1 antag)
Cc1onc(-c2ccccc2Cl)c1C(=O)OCC(=O)N1CCCc2ccccc21	Cav3 T inh -7.4
COc1ccc(Cc2nc(-c3ccc(Br)cc3)no2)cc1	none (no result: Her2 expr inh)
O=Cc1cn(CC(=O)N2CCOCC2)c2ccccc12	none (no result: Her2 expr inh, M1 ag, M1 antag, PLAP act)
COc1ccc(N2C(=O)c3ccccc3NC23C(=O)N(C)c2ccccc23)cc1 (stereo not given)	none (no result: Her2 expr inh, M1 ag, M1 antag)
CCCCOc1ccc(C)cc1CN(CCO)CCO	M1 antag 2.1
Cc1cc(NC(=O)c2ccco2)ccc1-n1cnnn1	none (no result: Her2 expr inh, M1 ag, M1 antag)
CC(C)(C)n1nc2c(c1NC(=O)c1ccc(S(=O)(=O)N3CCCC3)cc1)CSC2	Cav3 T inh -3.5
C=C1[C@@H](OC(C)=O)CC[C@]2(C)[C@@H]1C[C@@H]1C[C@H](OC(C)=O)C(C)=C([C@@H](OC(C)=O)[C@@H]2OC(C)=O)C1(C)C	none (no result: Her2 expr inh, M1 ag, M1 antag, PLAP act)
S=C(NCCSCc1c(Cl)cccc1Cl)Nc1ccccc1	Cav3 T inh -5.8 (no result: Her2 expr inh, M1 ag, M1 antag)
O=C(NCc1ccc2c(c1)OCO2)C1CCCN(S(=O)(=O)c2cccnc2)C1 (stereo not given)	none
CCCC(C)C1C(C#N)=C(N)Oc2cc(C)oc(=O)c21 (stereo not given)	none (no result: Cav3 T inh, PLAP act)
O=C(O)c1ccccc1-c1ccccc1C(=O)NCc1ccco1	none (no result: Cav3 T inh)
C=CCn1c(SCc2cccnc2)nnc1-c1ccncc1	none
COc1ccccc1-c1cc(C(F)(F)F)nc(S(=O)(=O)CCCC(=O)NC(C)C)n1	Her2 expr inh -13
Cc1cc(C(=O)NCc2cc(C)n(C)n2)sc1-c1ccccc1	M1 ag 3
CC(C)c1nnc(NC(=O)CCS(=O)(=O)c2nc(-c3cccs3)cc(C(F)(F)F)n2)s1	Her2 expr inh -19
O=C(CN1CCN(Cc2ccc3c(c2)OCO3)CC1)N1CCc2[nH]c3ccccc3c2C1	none
COc1cccc(-c2csc(N3CCN(C(=S)Nc4ccccc4OC)CC3)n2)c1	none (no result: Her2 expr inh, M1 ag, M1 antag)
C/C=C1\COC(C(=O)NCc2ccccc2)(C(F)(F)F)C=C1C=C1CCCCC1 (stereo not given)	Cav3 T inh -4.3 (no result: Her2 expr inh, M1 ag, M1 antag, PLAP act)
COc1c(C)cccc1C(=O)Nc1ccc(N2CCN(S(C)(=O)=O)CC2)cc1	none (no result: Cav3 T inh)
CC1=C(C(=O)OC2CCCC2)C(c2ccc(C)o2)C2=C(CC(c3cccs3)CC2=O)N1 (stereo not given)	Cav3 T inh -5.89

High-throughput results: PubChem BioAssay, several laboratories
